This is an account of results in PubChem BioAssay AID1347432 (National Center for Advancing Translational Sciences (NCATS), 2020).

Molecules are shown by their SMILES. Activity calls are given as the source filed them. A call without a number means that no potency is given here. Calls follow the shape of the dose curve; as a rule, active = well fitted curve in the direction sought with a large enough effect; inactive = no such curve, though single readings can be large or run the other way.

This assay has as its target Uracil-DNA glycosylase (Escherichia coli (strain K12)) (UniProt P12295). Description: Confirmatory (Round 2) qHTS assay for inhibitors of Activation Induced Cytidine Deaminase (AID): UDG counterscreen signal. The following applies: FRET fluorescence, 4 h; series mostly up to 78.4 µM. The text has this:
Assay Provider (PI) Patricia Gearhart Ph.D. National Institute on Aging National Institute of Health (NIH), Bethesda, MD Assay Provider (PI) Rahul Kohli Ph.D. Perelman School of Medicine University of Pennsylvania, Philadelphia, PA Activation-Induced Deaminase (AID) is a cytosine deaminase which converts cytosine into uracil within stretches of ssDNA. The presence of uracil in DNA initiates a cascade of mutagenic DNA repair to introduce point mutations and DNA double strand breaks. Specific targeting of AID to the immunoglobulin heavy chain loci (Igh) promotes mutagenesis in the antibody variable region for somatic hypermutation (SHM) or switch regions leading to class switch recombination (CSR). However, AID also plays a role in accumulating unnecessary mutations across the genome. Mis-targeting of AID results in the initiation of tumor development and leads to greater drug resistance among cancer cells when continually expressed. To identify an AID inhibitor, a small molecule library will be screened in collaboration with NCATS core facility at NIH. To confirm biological function, inhibitors will be examined in an in vitro murine B-cell activation assay and subsequent secondary validation screens. Top molecules will be further screened to identify inhibitory efficacy against a wild type primary splenocytes assay. Using these approaches, we hope to identify a small molecule with great efficacy and low toxicity for use as a molecular probe to further characterize AID's intricacies, or even as a therapeutic. A FRET based analysis of cytosine deamination, was developed to identify potential inhibitors of AID catalytic activity. This screen has two signal output, Read 1 evaluates the AID inhibition response. The second readout (Read 2) evaluates UDG response and is uses as a counterscreen to exclude false positive inhibitors. Inhibition in AID and inactivity in the UDG signal is the desired outcome for this assay.
PROTOCOL TABLE SEQUENCE No. (e.g., 1, 2, 3, etc.); PARAMETER (e.g., Cells, Incubation, Reagent, etc.); VALUE; DESCRIPTION 1a; Reagent; 3 uL; [4/3x] 1 uM AID/2.67 U/mL UDG 1b; Reagent; 3 uL; 2 U/mL UDG 1c; Reagent; 3 uL; 1 uM AID 2a; Compound; 46 nL; Follow-up plates (0.64 uM - 10 mM) 2b; Control; 46 nL; ATA ([…] - 10 mM) 3; Time; 10 min; incubation at room temperature 4; Reagents; 1 uL; [4x] 250 nM DJC20 / 250 nM DJC23 [Substrate] 5; Time; 4 hr; incubation at room temperature 6; Reagent; 4 uL; [2x] 250 mM NaOH 7; Time; 15 sec; centrifuge at 1000 rpm 8; Time; 30 min; incubation at room temperature 9a; Detection; fluorescence (Read 1: AID); EnVision (PerkinElmer) plate reader, 540 excitation and 590 emission filters 9b; Detection; fluorescence (Read 2: UDG); EnVision (PerkinElmer) plate reader, 560 excitation and 665 emission filters NOTES (numbers refer to sequence above) 1a; Reagents were dispensed in a medium-binding black solid-bottom Greiner plates (789176F) using a BioRptr liquid dispenser. Dispense 3 uL of [4/3x] 1 uM AID (provided by Kohli lab) and [4/3x] 2 U/mL UDG (NEB M0280L) into columns 1, 2, 5 to 48. 1b; Dispense 3 uL of [4/3x] 2 U/mL UDG into column 3. 1c; Dispense 3 uL of [4/3x] 1 uM AID into column 4. 2a; Compound (7-points [uM]: 0.64; 3.2; 16; 80; 400; 2,000; 10,000; […]) double pin-transferred (Dip Factor = 2) using the Kalypsys (Wako USA) pintool equipped with a 1536 pinhead for a final concentration range of 7.32 nM - 114 uM. 2b; 10 mM Aurintricarboxylic Acid (Sigma A1895) (ATA, 8-point, n = 2, 1:2.5 dilution in column 2) double pin-transferred (Dip Factor = 2) using the Kalypsys (Wako USA) pintool equipped with a 1536 pinhead for a [final] range of 186 nM - 114 uM. 3; Room temperature incubation. 4; Dispense 1 uL of substrate mixture from the Kohli lab [4x] […] DJC20 and [4x] 250 nM DJC23 into columns 1 to 48 . 5; Room temperature incubation. 6; Dispense 4 uL of substrate mixture [2x] 250 mM NaOH into columns 1 to 48. 7; Centrifugation step to remove bubbles. […]
Background: Quantitative high-throughput screening tests each substance at several concentrations.
In the case of `COc1ccccc1OCCSc1nc(-c2ccc(C(C)(C)C)cc2)nc2cc(=O)[nH]n12`, the Potency result was “inactive”.
To `Cn1ccnc1CCSc1nc(-c2ccccc2)nc2cc(=O)[nH]n12` belongs “inactive”; to `O=c1cc2nc(-c3ccccc3)nc(SCCOCCOc3ccccc3)n2[nH]1`, “inactive”; to `CN1CCN(CCCSc2nc(-c3ccccc3)nc3cc(=O)[nH]n23)CC1`, “inactive”.
With `CC(C)c1ccc2c(c1)c(SC(C)(C)C)c(CC(C)(C)C(=O)O)n2Cc1ccc(Cl)cc1` the entry was “inactive”; with `O=c1cc2nc(-c3ccccc3)nc(SCCCc3ccncc3)n2[nH]1`, “inactive”; with `Cc1noc(C)c1CCSc1nc(-c2ccccc2)nc2cc(=O)[nH]n12`, “inactive”.
Turning to `O=c1cc2nc(-c3ccccc3)nc(SCCN3CCC(F)(F)CC3)n2[nH]1`, the Potency entry is “inactive”.
With `O=c1cc2nc(-c3ccccc3)nc(SCCCn3ccnc3)n2[nH]1` the entry was “inactive”.
With `O=C(O)C1=CC(=C(c2ccc(O)c(C(=O)O)c2)c2ccc(O)c(C(=O)O)c2)C=CC1=O` the figure was 31.6 µM (active).
